Assay results published in the supplement of paper PMC10646978.
± gives the standard deviation.

Test system: RAW-Dual (murine macrophage reporter line)
Assay: NF-kB reporter (SEAP) activity fold change vs agonist alone; higher = enhanced NF-kB activity
Settings: modulator concentration 10 µM; agonist: CpG ODN 1826 0.5 ug/mL
Procedure, shortened: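 RAW-Dual murine macrophage reporter cells were seeded at 50 000 per well in 384-well plates and pre-incubated 1 hour at 37 °C with compound pin-transferred to 10 μM final. After 1 hour, a PRR agonist was added and cells incubated overnight. Supernatant NF-κB (SEAP, QUANTI-Blue, 620 nm absorbance) and IRF (Lucia luciferase, QUANTI-Luc, luminescence) signals were divided by the mean agonist-only control on the same plate to give fold change. Two replicate plates were averaged, with errors by propagation.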

Going from `CN(C)CCNC(=O)C(=O)NC(c1ccccc1)c1ccccc1` to `COC(=O)C1=C(C)NC(C)=C(C(=O)OC(C)(C)CN(C)CCC(c2ccccc2)c2ccccc2)C1c1cccc([N+](=O)[O-])c1.Cl` (stereo not given), the NF-kB reporter falls from 1.03 ± 0.11 to 0.167 ± 0.023.

First: Cc1nc2n(c(=O)c1CCN1CCC(c3noc4cc(F)ccc34)CC1)CCCC2O (stereo not given)
Second: CC[C@@H]1C(=O)N(C)c2cnc(Nc3ccc(C(=O)N[C@H]4CC[C@H](N5CCN(CC6CC6)CC5)CC4)cc3OC)nc2N1C(C)C
The NF-kB reporter of the first is higher: 1.11 ± 0.27 for the first, 0.553 ± 0.077 for the second.

Compared with `Cc1cnc2c(c1N1CCC(Cc3ccccc3)CC1)c(=O)n(C)c(=O)n2C`, `CCN1CCN(c2nc3c(c(=O)[nH]c(=O)n3C)n2CC(O)COc2cc(C)ccc2C(C)C)CC1` (stereo not given) is higher in NF-kB reporter: 0.97 ± 0.06 for the first, 1.18 ± 0.067 for the second.

First: COc1ccccc1OCC(O)CN1CCN(CC(=O)Nc2c(C)cccc2C)CC1 (stereo not given)
Second: COc1ccccc1N1CCN(CC(O)COc2cccc3ccccc23)CC1.Cl.Cl (stereo not given)
The NF-kB reporter of the first is higher: 0.99 ± 0.087 for the first, 0.595 ± 0.13 for the second.

`O=C(O)c1cc2ccccc2[nH]1` and `O=Cc1c[nH]c2ccccc12` are within error of each other in NF-kB reporter: 1.02 ± 0.087 for the first, 0.913 ± 0.2 for the second.

`CCCOc1ccc(-c2ccc(-c3nc(Cc4ccc(OC)c(OC)c4)no3)cc2)cc1` and `COc1ccc(C(=O)Oc2ccc(-c3ccc(C)cc3)cc2)cc1OC` are within error of each other in NF-kB reporter: 0.763 ± 0.062 for the first, 0.744 ± 0.058 for the second.

Going from `Cc1ccc(S(=O)(=O)n2cnc3ccccc32)cc1C` to `CC(=O)c1cc(Cl)ccc1OC(=O)c1ccccc1Cl`, the NF-kB reporter rises from 0.594 ± 0.066 to 0.767 ± 0.07.

First: CNCC[C@@H](Oc1cccc2ccccc12)c1cccs1 [Prestw-1708]
Second: CC(=NN1CCN(Cc2cccc3ccccc23)CC1)c1ccc(O)cc1
The NF-kB reporter of the first is lower: 0.661 ± 0.054 for the first, 0.841 ± 0.062 for the second.

`CNC(=NC#N)NCCSCc1nc[nH]c1C` and `Cc1cc(C(O)CCNC(=O)COc2cccc3c2OC(C)(C)C3)c(C)o1` (stereo not given) are within error of each other in NF-kB reporter: 0.952 ± 0.073 for the first, 1.04 ± 0.099 for the second.

`Nc1nc(N)c2nc(-c3ccccc3)c(N)nc2n1` and `O=C(CSc1nc(-c2ccccc2)c(-c2ccccc2)o1)N1CCOCC1` are within error of each other in NF-kB reporter: 0.861 ± 0.15 for the first, 1.03 ± 0.081 for the second.

Going from `O=C(O)CCCCC1SCC2NC(=O)NC21` (stereo not given) to `C#Cc1cccc(Nc2ncnc3cc(OC)c(OCCCCCCC(=O)NO)cc23)c1`, the NF-kB reporter rises from 0.935 ± 0.067 to 1.12 ± 0.058.

Compared with `c1ccc(OCCOc2ccc(Nc3ccnc4cc5ccccc5cc34)cc2)cc1`, `CCS(=O)(=O)c1ccc(-c2ccc(NC(=O)c3cccc(OC)c3OC)cc2)nn1` is higher in NF-kB reporter: 0.294 ± 0.05 for the first, 0.914 ± 0.059 for the second.

First: CC(C)(C)NCC(=O)Nc1ccc(S(N)(=O)=O)cc1
Second: CC(=O)Nc1ccc(S(=O)(=O)N2CCC(Oc3cc(C)nc(C)n3)C2)cc1 (stereo not given)
The NF-kB reporter of the first is lower: 0.762 ± 0.061 for the first, 0.919 ± 0.039 for the second.

Going from `CN(C)CC(c1ccc(O)cc1)C1(O)CCCCC1` (stereo not given) to `CC[C@@]1(O)C(=O)OCc2c1cc1n(c2=O)Cc2cc3c(CN(C)C)c(O)ccc3nc2-1.Cl`, the NF-kB reporter rises from 0.971 ± 0.16 to 2.27 ± 0.11.

First: CCC1OC(=O)C(C)C(OC2CC(C)(OC)C(O)C(C)O2)C(C)C(OC2OC(C)CC(N(C)C)C2O)C(C)(O)CC(C)CN(C)C(C)C(O)C1(C)O (stereo not given)
Second: CN(C)c1nc(CNC(=O)CSc2nc3ccccc3o2)nc(N(C)C)n1
The NF-kB reporter of the first is lower: 0.593 ± 0.046 for the first, 1.01 ± 0.07 for the second.

Going from `Cc1cc(C(=O)NCc2sc(-c3ccccc3Cl)nc2C)c(C)o1` to `CCOc1ccc2nc(NC(=O)c3ccc(Br)cc3F)sc2c1`, the NF-kB reporter rises from 0.883 ± 0.039 to 1.15 ± 0.095.

Going from `COc1cc2ncnc(Nc3ccc(F)c(Cl)c3)c2cc1OCCCN1CCOCC1.Cl` to `Cc1cn(-c2cc(NC(=O)c3ccc(C)c(Nc4nccc(-c5cnccn5)n4)c3)cc(C(F)(F)F)c2)cn1`, the NF-kB reporter rises from 0.0798 ± 0.019 to 0.892 ± 0.22.

`CCOC(=O)Cc1nnnn1C` and `CC(C)(C)C1(O)CC(C(F)(F)F)=NN1C(=O)c1cccc([N+](=O)[O-])c1` (stereo not given) are within error of each other in NF-kB reporter: 0.888 ± 0.27 for the first, 0.62 ± 0.091 for the second.

`O=C(C=Cc1ccc(-c2cccc(Cl)c2)o1)c1ccc(Cl)cc1` and `O=Cc1ccc(OCc2cccc([N+](=O)[O-])c2)c(Br)c1` are within error of each other in NF-kB reporter: 0.755 ± 0.085 for the first, 0.777 ± 0.091 for the second.

Going from `CN(C)c1ccc(C2N(C)c3ccccc3N2C)cc1` to `COc1ccc([N+](=O)[O-])cc1NC(=O)c1ccccc1SC`, the NF-kB reporter falls from 1.2 ± 0.19 to 0.656 ± 0.079.

Same assay, conditions: modulator concentration 10 µM; agonist: LPS 0.1 ug/mL

`CN(C)CCNC(=O)C(=O)NC(c1ccccc1)c1ccccc1` and `COC(=O)C1=C(C)NC(C)=C(C(=O)OC(C)(C)CN(C)CCC(c2ccccc2)c2ccccc2)C1c1cccc([N+](=O)[O-])c1.Cl` (stereo not given) are within error of each other in NF-kB reporter: 1.01 ± 0.089 for the first, 0.807 ± 0.17 for the second.

`Cc1nc2n(c(=O)c1CCN1CCC(c3noc4cc(F)ccc34)CC1)CCCC2O` (stereo not given) and `CC[C@@H]1C(=O)N(C)c2cnc(Nc3ccc(C(=O)N[C@H]4CC[C@H](N5CCN(CC6CC6)CC5)CC4)cc3OC)nc2N1C(C)C` are within error of each other in NF-kB reporter: 1.14 ± 0.071 for the first, 1.22 ± 0.31 for the second.

`Cc1cnc2c(c1N1CCC(Cc3ccccc3)CC1)c(=O)n(C)c(=O)n2C` and `CCN1CCN(c2nc3c(c(=O)[nH]c(=O)n3C)n2CC(O)COc2cc(C)ccc2C(C)C)CC1` (stereo not given) are the same in NF-kB reporter: 1.08 ± 0.084 for the first, 1.08 ± 0.086 for the second.

Compared with `COc1ccccc1OCC(O)CN1CCN(CC(=O)Nc2c(C)cccc2C)CC1` (stereo not given), `COc1ccccc1N1CCN(CC(O)COc2cccc3ccccc23)CC1.Cl.Cl` (stereo not given) is lower in NF-kB reporter: 0.943 ± 0.089 for the first, 0.696 ± 0.13 for the second.

First: O=C(O)c1cc2ccccc2[nH]1
Second: O=Cc1c[nH]c2ccccc12
The NF-kB reporter of the first is lower: 0.963 ± 0.08 for the first, 1.5 ± 0.14 for the second.

`CCCOc1ccc(-c2ccc(-c3nc(Cc4ccc(OC)c(OC)c4)no3)cc2)cc1` and `COc1ccc(C(=O)Oc2ccc(-c3ccc(C)cc3)cc2)cc1OC` are within error of each other in NF-kB reporter: 0.972 ± 0.046 for the first, 0.892 ± 0.042 for the second.

Going from `Cc1ccc(S(=O)(=O)n2cnc3ccccc32)cc1C` to `CC(=O)c1cc(Cl)ccc1OC(=O)c1ccccc1Cl`, the NF-kB reporter falls from 1.11 ± 0.065 to 0.803 ± 0.051.

`CNCC[C@@H](Oc1cccc2ccccc12)c1cccs1` [Prestw-1708] and `CC(=NN1CCN(Cc2cccc3ccccc23)CC1)c1ccc(O)cc1` are within error of each other in NF-kB reporter: 0.98 ± 0.073 for the first, 0.886 ± 0.079 for the second.

`CNC(=NC#N)NCCSCc1nc[nH]c1C` and `Cc1cc(C(O)CCNC(=O)COc2cccc3c2OC(C)(C)C3)c(C)o1` (stereo not given) are within error of each other in NF-kB reporter: 0.94 ± 0.11 for the first, 1.01 ± 0.15 for the second.

`Nc1nc(N)c2nc(-c3ccccc3)c(N)nc2n1` and `O=C(CSc1nc(-c2ccccc2)c(-c2ccccc2)o1)N1CCOCC1` are within error of each other in NF-kB reporter: 1.03 ± 0.17 for the first, 1.02 ± 0.079 for the second.

First: O=C(O)CCCCC1SCC2NC(=O)NC21 (stereo not given)
Second: C#Cc1cccc(Nc2ncnc3cc(OC)c(OCCCCCCC(=O)NO)cc23)c1
The NF-kB reporter of the first is lower: 1.13 ± 0.078 for the first, 1.45 ± 0.11 for the second.

`c1ccc(OCCOc2ccc(Nc3ccnc4cc5ccccc5cc34)cc2)cc1` and `CCS(=O)(=O)c1ccc(-c2ccc(NC(=O)c3cccc(OC)c3OC)cc2)nn1` are within error of each other in NF-kB reporter: 1.04 ± 0.067 for the first, 0.977 ± 0.1 for the second.

`CC(C)(C)NCC(=O)Nc1ccc(S(N)(=O)=O)cc1` and `CC(=O)Nc1ccc(S(=O)(=O)N2CCC(Oc3cc(C)nc(C)n3)C2)cc1` (stereo not given) are within error of each other in NF-kB reporter: 0.821 ± 0.064 for the first, 0.923 ± 0.098 for the second.

`CN(C)CC(c1ccc(O)cc1)C1(O)CCCCC1` (stereo not given) and `CC[C@@]1(O)C(=O)OCc2c1cc1n(c2=O)Cc2cc3c(CN(C)C)c(O)ccc3nc2-1.Cl` are within error of each other in NF-kB reporter: 1.07 ± 0.26 for the first, 1.41 ± 0.12 for the second.

`CCC1OC(=O)C(C)C(OC2CC(C)(OC)C(O)C(C)O2)C(C)C(OC2OC(C)CC(N(C)C)C2O)C(C)(O)CC(C)CN(C)C(C)C(O)C1(C)O` (stereo not given) and `CN(C)c1nc(CNC(=O)CSc2nc3ccccc3o2)nc(N(C)C)n1` are within error of each other in NF-kB reporter: 1.1 ± 0.07 for the first, 1.13 ± 0.12 for the second.

`Cc1cc(C(=O)NCc2sc(-c3ccccc3Cl)nc2C)c(C)o1` and `CCOc1ccc2nc(NC(=O)c3ccc(Br)cc3F)sc2c1` are within error of each other in NF-kB reporter: 1 ± 0.081 for the first, 1.1 ± 0.098 for the second.

First: COc1cc2ncnc(Nc3ccc(F)c(Cl)c3)c2cc1OCCCN1CCOCC1.Cl
Second: Cc1cn(-c2cc(NC(=O)c3ccc(C)c(Nc4nccc(-c5cnccn5)n4)c3)cc(C(F)(F)F)c2)cn1
The NF-kB reporter of the first is lower: 0.978 ± 0.06 for the first, 1.17 ± 0.059 for the second.

`CCOC(=O)Cc1nnnn1C` and `CC(C)(C)C1(O)CC(C(F)(F)F)=NN1C(=O)c1cccc([N+](=O)[O-])c1` (stereo not given) are within error of each other in NF-kB reporter: 1.02 ± 0.11 for the first, 1.08 ± 0.062 for the second.

`O=C(C=Cc1ccc(-c2cccc(Cl)c2)o1)c1ccc(Cl)cc1` and `O=Cc1ccc(OCc2cccc([N+](=O)[O-])c2)c(Br)c1` are within error of each other in NF-kB reporter: 0.746 ± 0.038 for the first, 0.737 ± 0.057 for the second.

First: CN(C)c1ccc(C2N(C)c3ccccc3N2C)cc1
Second: COc1ccc([N+](=O)[O-])cc1NC(=O)c1ccccc1SC
The NF-kB reporter of the first is higher: 1.69 ± 0.13 for the first, 0.705 ± 0.14 for the second.
